Test results as given in PubChem BioAssay AID1159580 (chemical genetic matrix, 2015).
Several values for one entry are separate records, joined by “and”; a condition that tells them apart may be missing. Equal entries are not always repeated. Screen size: about 5,500 compounds; about 2,000 (36%) were called active. Inconclusive results (about 18%) are left out. Rule as the data show it: active = normalized growth mostly below about 0.91 (no sharp cut-off); inconclusive = no clear call, values can overlap the other calls; inactive = mostly above about 0.92. The list shows a part of the results.

Experiment: chemical genetic growth profiling, strain panel (AID 1159580);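 also: tested at 20 µM; growth read once vehicle control cultures reached saturation at 30 °C; 1 = growth at the plate median or of vehicle wells; lower values mean less growth of the strain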
Conditions: S. cerevisiae deletion strains, growth OD

Measured: normalized growth

CS(=O)(=O)Nc1ccc([N+](=O)[O-])cc1Oc1ccccc1
inactive: locus YAL013W, strain DEP1, active compounds read low 0.986 and 1 | locus YAL021C, strain ccr4, active compounds read low 0.991 | locus YAL026C, strain drs2, active compounds read low 0.991 | locus YAL030W, strain snc1, active compounds read low 1 | locus YAL040C, strain CLN3, active compounds read low 1 | locus YBL061C, strain skt5, active compounds read low 0.994 | locus YBR009C, strain hhf1, active compounds read low 0.971 | locus YBR021W, strain FUR4, active compounds read low 0.994 | locus YBR023C, strain chs3, active compounds read low 0.984 | locus YBR171W, strain sec66, active compounds read low 0.988 | locus YBR229C, strain ROT2, active compounds read low 0.958 | locus YBR231C, strain swc5, active compounds read low 0.993 | locus YBR279W, strain paf1, active compounds read low 0.994 | locus YCL011C, strain gbp2, active compounds read low 0.996 | locus YCL016C, strain dcc1, active compounds read low 0.997 | locus YCL029C, strain bik1, active compounds read low 0.97 | locus YCL061C, strain MRC1 (second series), active compounds read low 1.01 | locus YCL061C, strain MRC1, active compounds read low 1 | locus YCL069W, strain vba3, active compounds read low 0.997 | locus YCR088W, strain abp1, active compounds read low 0.999 | locus YDL005C, strain med2, active compounds read low 0.991 | locus YDL035C, strain GPR1, active compounds read low 0.976 | locus YDL040C, strain nat1, active compounds read low 0.985 | locus YDL074C, strain BRE1, active compounds read low 0.944 | locus YDL101C, strain DUN1, active compounds read low 0.964 | locus YDL134C, strain PPH21, active compounds read low 0.999 | locus YDL185W, strain tfp1, active compounds read low 0.971 | locus YDL192W, strain arf1, active compounds read low 0.966 | locus YDR001C, strain nth1, active compounds read low 0.993 | locus YDR069C, strain doa4, active compounds read low 1.02 | locus YDR101C, strain arx1, active compounds read low 0.98 | locus YDR137W, strain rgp1, active compounds read low 0.857 | locus YDR150W, strain NUM1, active compounds read low 0.983 and 1.02 | locus YDR159W, strain sac3, active compounds read low 0.977 | locus YDR162C, strain NBP2, active compounds read low 0.979 | locus YDR195W, strain ref2 1.01 | locus YDR297W, strain sur2, active compounds read low 0.991 | locus YDR318W, strain mcm21, active compounds read low 0.991 | locus YDR334W, strain swr1, active compounds read low 1 | locus YDR335W, strain msn5, active compounds read low 0.993 | locus YDR363W, strain ESC2, active compounds read low 0.994 | locus YDR388W, active compounds read low 0.977 | locus YDR392W, strain spt3, active compounds read low 0.904 | locus YDR502C, strain sam2, active compounds read low 0.943 | locus YEL003W, strain gim4, active compounds read low 0.999 | locus YEL037C, strain rad23, active compounds read low 0.995 | locus YEL061C, strain CIN8 (second series), active compounds read low 0.988 | locus YEL061C, strain CIN8, active compounds read low 0.979 | locus YER002W, strain NOP16, active compounds read low 0.997 | locus YER015W, strain faa2, active compounds read low 0.994 | locus YER016W, strain bim1, active compounds read low 0.991 | locus YER110C, active compounds read low 0.986 | locus YER111C, strain swi4, active compounds read low 0.978 | locus YER155C, strain BEM2 (second series), active compounds read low 0.991 | locus YER155C, strain BEM2, active compounds read low 1 | locus YER167W, strain BCK2, active compounds read low 1 | locus YFR010W, strain ubp6, active compounds read low 1 | locus YGL078C, strain dbp3, active compounds read low 0.978 | locus YGL086W, strain mad1, active compounds read low 0.969 | locus YGL167C, strain pmr1, active compounds read low 0.988 | locus YGL173C, strain kem1, active compounds read low 0.995 | locus YGL227W, strain vid30, active compounds read low 0.997 | locus YGL240W, strain doc1, active compounds read low 0.995 | locus YGL248W, strain PDE1, active compounds read low 0.946 | locus YGL253W, strain hxk2, active compounds read low 1.01 | locus YGR078C, strain PAC10, active compounds read low 0.96 and 1.02 | locus YGR135W, strain pre9, active compounds read low 1.02 | locus YGR229C, strain SMI1, active compounds read low 0.971 | locus YGR252W, strain gcn5, active compounds read low 0.92 | locus YHR013C, strain ard1, active compounds read low 0.967 | locus YHR027C, strain rpn1, active compounds read low 0.995 | locus YHR030C, strain SLT2, active compounds read low 0.995 and 1.02 | locus YHR079C, strain IRE1 (second series), active compounds read low 0.977 | locus YHR079C, strain IRE1, active compounds read low 1.04 | locus YHR094C, strain hxt1, active compounds read low 0.98 | locus YHR129C, strain ARP1, active compounds read low 0.987 | locus YHR142W, strain chs7, active compounds read low 0.991 | locus YHR200W, strain rpn10, active compounds read low 0.972 | locus YIL066C, strain RNR3, active compounds read low 0.964 | locus YIL073C, strain SPO22, active compounds read low 0.969 | locus YIL125W, strain kgd1, active compounds read low 0.98 | locus YIR030C, strain dcg1, active compounds read low 0.976 | locus YJL092W, strain hpr5, active compounds read low 0.997 | locus YJL095W, strain BCK1 (second series), active compounds read low 0.993 | locus YJL095W, strain BCK1, active compounds read low 0.956 and 1.04 | locus YJL115W, strain asf1, active compounds read low 0.999 | locus YJL129C, strain trk1, active compounds read low 0.979 | locus YJL134W, strain LCB3, active compounds read low 0.991 | locus YJL154C, strain vps35, active compounds read low 0.992 | locus YJL164C, strain tpk1, active compounds read low 0.992 | locus YJL166W, strain qcr8, active compounds read low 0.997 | locus YJL168C, strain set2, active compounds read low 0.98 | locus YJL187C, strain SWE1 (second series), active compounds read low 0.949 | locus YJL187C, strain SWE1, active compounds read low 0.996 | locus YJR043C, strain POL32, active compounds read low 0.911
